Most compounds without a hit are left out; they make up all but 0.5% or so of the library.
Menin-MLL FL inh: menin-MLL binding inhibition, fluorescein peptide; Fluorescence polarization, fluorescein-MLL peptide displacement from menin; FP activity change, % at 61.4 µM; 290,000 tested, under 10 active; AID 1766; active means well fitted curve in the direction sought with a large enough effect in the polarisation, not every such curve was filed as active; inconclusive means small, poorly fitted or top-dose-only effect, or effect the other way, or a change in a side signal; inactive means no such curve, though single readings can be large or run the other way; the % refers to the polarisation; further: % of control where 0% means no effect
RGS12 GoLoco inh: RGS12 GoLoco-Gai1 interaction inhibition. 0.44% of 230,000 active. Gai1:RGS12 GoLoco peptide FP, rhodamine, 10 min. P63096. Potency, µM (highest dose often 61.6 µM), for the others: top-dose activity, negative = inhibition, usual class: inhibitors; active means well fitted inhibition curve with a large enough effect, not every such curve was filed as active; inactive means no such curve, though single readings can be large or run the other way; further: potency means the concentration at half of the fitted maximal effect; on the % scale 0 is the no-effect control and ±100 the full control effect; nearly all actives have a fitted effect of over 30% in size
MLL CXXC-DNA inh: blocks binding of human MLL CXXC domain to DNA; Q03164; MLL-CXXC / FITC-HOXA9 DNA fluorescence polarization; Potency, µM (top dose mostly 115 µM), for inactives: at the highest dose activity change, negative = inhibition, usual class: inhibitors; 0.037% of 290,000 active; active means well fitted inhibition curve with a large enough effect in the polarisation, with a control signal flat, not every such curve was filed as active; inconclusive means small, poorly fitted or top-dose-only effect, or effect the other way, or a change in a side signal; inactive means no such curve, though single readings can be large or run the other way; the % refers to the polarisation; further: potency means the concentration at half of the fitted maximal effect
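Steps: dispense CXXC domain solution (7 uM) → pin compounds or unlabeled HOX-A9 DNA control → 5 min ambient → add FLSN-HOX-A9 solution (50 nM) → spin → 30 min ambient → fluorescence polarization. Tris pH 7.5/NaCl/DTT/BSA buffer.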
Menin MLL FP TR: displaces Texas Red mutant MLL peptide from human menin; 0.23% of 270,000 active; O00255; Menin + Texas Red MLL mutant peptide, fluorescence polarization; Potency, µM (highest dose often 61.6 µM), inactives show at the highest dose FP activity change, negative = inhibition, hits mostly inhibitors; AID 1768; active means well fitted inhibition curve with a large enough effect in the polarisation, with a control signal flat, not every such curve was filed as active; inconclusive means small, poorly fitted or top-dose-only effect, or effect the other way, or a change in a side signal; inactive means no such curve, though single readings can be large or run the other way; the % refers to the polarisation; further: potency means the concentration at half of the fitted maximal effect; % of control where 0% means no effect
Target sequence (O00255 whole entry, looked up): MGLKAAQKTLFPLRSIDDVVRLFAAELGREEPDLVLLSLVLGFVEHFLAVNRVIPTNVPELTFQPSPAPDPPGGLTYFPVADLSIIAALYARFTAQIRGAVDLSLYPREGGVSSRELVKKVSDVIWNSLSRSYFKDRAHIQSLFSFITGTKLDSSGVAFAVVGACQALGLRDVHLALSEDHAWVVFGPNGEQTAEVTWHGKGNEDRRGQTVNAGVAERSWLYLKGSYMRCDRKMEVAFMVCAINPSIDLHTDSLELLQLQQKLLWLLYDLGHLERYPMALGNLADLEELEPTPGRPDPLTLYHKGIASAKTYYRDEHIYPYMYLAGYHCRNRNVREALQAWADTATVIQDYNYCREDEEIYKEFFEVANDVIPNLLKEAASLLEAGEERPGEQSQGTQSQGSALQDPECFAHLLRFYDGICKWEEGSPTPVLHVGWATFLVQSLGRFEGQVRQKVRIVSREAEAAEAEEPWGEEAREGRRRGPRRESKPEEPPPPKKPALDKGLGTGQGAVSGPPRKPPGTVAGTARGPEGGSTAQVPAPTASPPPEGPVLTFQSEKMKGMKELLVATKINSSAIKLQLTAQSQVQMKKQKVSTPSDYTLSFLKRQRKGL
TexasRed fluor: alters Texas Red total fluorescence, flagging assay interference | 0.29% of 280,000 active | AID 1479 | Potency, µM (highest dose often 106 µM), inactives show at the top dose fluorescence change, negative = quenching | TRb/SRC2 Texas Red total fluorescence interference; active means well fitted curve in either direction with a large enough effect; inconclusive means small, poorly fitted or top-dose-only effect; further: potency means the concentration at half of the fitted maximal effect; on the % scale 0 is the no-effect control and ±100 the full control effect
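Flags fluorescent or light-absorbing compounds by total fluorescence, S + 2P, at 555 nm excitation and 632 nm emission. Mixture: 20 nM Texas Red SRC2 peptide, 0.6 uM human TRb LBD, 1 uM T3, 5% DMSO; compound exposure 5 h at ambient temperature.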
TRb SRC2 PPI: disrupts binding of human TR beta to SRC2; P10828; TRbeta-SRC2 peptide binding, fluorescence polarization; receptor liganded with 1 µM T3; Potency, µM (highest dose often 106 µM), for inactives: top-dose activity change, negative = inhibition, most hits filed as inhibitors; 0.065% of 280,000 active; AID 1469; active means well fitted inhibition curve with a large enough effect; inconclusive means small, poorly fitted or top-dose-only effect, or effect the other way;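 further: potency means the concentration at half of the fitted maximal effect; plate controls were bound peptide for no effect and peptide without receptor for full effect; nearly all actives have a fitted effect of over 50% in size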
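Fluorescence polarization of 20 nM Texas Red SRC2 peptide with 0.6 uM human TRb ligand-binding domain, in Tris buffer with 1uM T3 and 5% DMSO. Incubated 5 hr ambient; normalized to unbound and bound controls.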
The depositor's hits bear a star; ! = a repeat was not active; [ ] = another dose, or the depositor's remark.

COc1nn(C(=O)NS(=O)(=O)c2ccccc2OC(F)(F)F)c(=O)n1C was read as TexasRed fluor -1%[201 µM] and TRb SRC2 PPI 0%[201 µM].
For CN1C(=O)N(C)C(=O)C(CCc2ccncc2)(CCc2ccncc2)C1=O the results were Menin-MLL FL inh 2, RGS12 GoLoco inh 17%, MLL CXXC-DNA inh 3%, Menin MLL FP TR 1%, TexasRed fluor -1% and TRb SRC2 PPI -4%.
Screening CN1C(=O)C(=Cc2ccc(N3CCCCC3)o2)C(=O)N(C)C1=S returned Menin-MLL FL inh inconclusive, RGS12 GoLoco inh 255%, MLL CXXC-DNA inh 84%, Menin MLL FP TR 25µM*, TexasRed fluor 15% and TRb SRC2 PPI inconclusive.
`C=C1N2CCC(CC2)C1(O)c1ccc(C)cc1` (configuration not stated) gave Menin-MLL FL inh 3, RGS12 GoLoco inh -15%, MLL CXXC-DNA inh 6%, Menin MLL FP TR -1%, TexasRed fluor 3% and TRb SRC2 PPI 2%.
Screening CN(C)C1C(=O)C(C(N)=O)C(=O)C2(O)C(=O)C3C(=O)c4c(O)cccc4C(C)(O)C3C(O)C12 (configuration not stated) returned Menin-MLL FL inh inconclusive, RGS12 GoLoco inh -24%, MLL CXXC-DNA inh -7%, Menin MLL FP TR inconclusive, TexasRed fluor 28µM*[quencher] and TRb SRC2 PPI 18%.
Screening Cc1cc(C(C#N)c2ccc(Cl)cc2)c(Cl)cc1NC(=O)c1cc(I)cc(I)c1O (configuration not stated) returned Menin-MLL FL inh inconclusive, MLL CXXC-DNA inh inconclusive, Menin MLL FP TR inconclusive, TexasRed fluor 45µM*[quencher] and TRb SRC2 PPI inconclusive.
CC1CCCCC1NC(=O)Nc1ccccc1 (configuration not stated) was read as TexasRed fluor 3%[201 µM] and TRb SRC2 PPI 1%[201 µM].
Screening CCOP(=O)(O)C(N)=O returned TexasRed fluor -26%[201 µM] and TRb SRC2 PPI -9%[201 µM].
`CCOP(=O)(NC(C)C)Oc1ccc(S(C)(=O)=O)c(C)c1` (configuration not stated) gave TexasRed fluor -3%[201 µM] and TRb SRC2 PPI -1%[201 µM].
O=[N+]([O-])c1ccc(Oc2ccc(C(F)(F)F)cc2[N+](=O)[O-])cc1 was read as TexasRed fluor 0%[201 µM] and TRb SRC2 PPI -1%[201 µM].
Screening COc1cc2c(cc1OC)-c1c(OC)c(OC)cc3c1C(C2)N(C)CC3 (configuration not stated) returned Menin-MLL FL inh -1, RGS12 GoLoco inh 4%, MLL CXXC-DNA inh -1%, Menin MLL FP TR -11%, TexasRed fluor 1% and TRb SRC2 PPI -19%.
For CCc1cc(C)cc(CC)c1-c1c(OC(=O)C(C)(C)C)n2n(c1=O)CCOCC2 the results were TexasRed fluor 1%[201 µM] and TRb SRC2 PPI -1%[201 µM].
CC(C)C1C(=O)N2CCCC2[C@]2(O)O[C@@](NC(=O)[C@@H]3C=C4c5cccc6[nH]cc(c56)C[C@H]4N(C)C3)(C(C)C)C(=O)N12 (some centres not stated) was read as Menin-MLL FL inh inconclusive, RGS12 GoLoco inh 0%, Menin MLL FP TR -12%[24.8 µM], TexasRed fluor 19% and TRb SRC2 PPI 2%.
`COc1ccc(N=C2SCCCN2C)cc1` gave Menin-MLL FL inh 2, RGS12 GoLoco inh 7.9µM*, MLL CXXC-DNA inh 0%, Menin MLL FP TR -8%, TexasRed fluor 1% and TRb SRC2 PPI -8%.
Screening CCC(=O)OC1CCC2C3CCC4=CC(=O)CC[C@@]4(C)C3CC[C@]12C (some centres not stated) returned Menin-MLL FL inh 0, RGS12 GoLoco inh 14µM*, Menin MLL FP TR -4%, TexasRed fluor 0% and TRb SRC2 PPI 5%.
For NCCc1cc(O)c(O)cc1O the results were Menin-MLL FL inh inconclusive, RGS12 GoLoco inh 25µM*, MLL CXXC-DNA inh 6%, Menin MLL FP TR 40µM*, TexasRed fluor 4% and TRb SRC2 PPI 40µM*!.
Screening N#CC(CCc1ccc(Cl)cc1)(Cn1cncn1)c1ccccc1 (configuration not stated) returned TexasRed fluor 1%[201 µM] and TRb SRC2 PPI 0%[201 µM].
CCCCOCCCn1c(N)c(C(=O)OCCOC)c2nc3ccccc3nc21 was read as Menin-MLL FL inh 8, RGS12 GoLoco inh 13%, MLL CXXC-DNA inh 28%, Menin MLL FP TR 28µM*, TexasRed fluor 0% and TRb SRC2 PPI 8%.
Screening Cc1cccc(N2C(=O)NC(=O)/C(=C\c3cnc(-c4ccccc4)nc3)C2=O)c1 returned Menin-MLL FL inh inconclusive, RGS12 GoLoco inh 28%, MLL CXXC-DNA inh 23%, Menin MLL FP TR inconclusive, TexasRed fluor 1.3µM*[quencher] and TRb SRC2 PPI -30%[53 µM].
For CN(C)C(=O)OCc1n(C)cc[n+]1C the results were Menin-MLL FL inh -1, RGS12 GoLoco inh 5%, MLL CXXC-DNA inh 12%, Menin MLL FP TR -6%, TexasRed fluor 4% and TRb SRC2 PPI 0%.
C[C@H]1OC[C@@H](C[N+](C)(C)C)O1 was read as Menin-MLL FL inh -1, RGS12 GoLoco inh 4µM*, MLL CXXC-DNA inh 7%, Menin MLL FP TR 1%, TexasRed fluor 0% and TRb SRC2 PPI 7%.
`CCCOc1nn(C(=O)NS(=O)(=O)c2ccccc2C(=O)OC)c(=O)n1C` gave TexasRed fluor -4%[201 µM] and TRb SRC2 PPI -1%[201 µM].
O=[N+]([O-])Nc1nccn1Cc1ccc(Cl)nc1 was read as TexasRed fluor -1%[201 µM] and TRb SRC2 PPI -2%[201 µM].
For CCCCCCC[n+]1ccc(-c2cc[n+](CCCCCCC)cc2)cc1 the results were Menin-MLL FL inh inconclusive, RGS12 GoLoco inh 7.9µM*!, MLL CXXC-DNA inh -7%, Menin MLL FP TR -20%, TexasRed fluor -3% and TRb SRC2 PPI 3%.
O=C(OC1CCN(CCCl)CC1)C(c1ccccc1)c1ccccc1 was read as Menin-MLL FL inh 4, RGS12 GoLoco inh 9%, MLL CXXC-DNA inh -4%, Menin MLL FP TR inconclusive, TexasRed fluor 0% and TRb SRC2 PPI 35µM*.
For O=C(O)c1ccccc1SCC(=O)N1c2ccccc2Sc2ccccc21 the results were Menin-MLL FL inh 7, RGS12 GoLoco inh 31%, MLL CXXC-DNA inh -11%, Menin MLL FP TR 27%, TexasRed fluor 0.089µM*[quencher] and TRb SRC2 PPI -19%[53 µM].
CC1=NCCc2c1[nH]c1cc(O)ccc21 was read as Menin-MLL FL inh inconclusive, RGS12 GoLoco inh 28µM*!, Menin MLL FP TR 13%[24.8 µM], TexasRed fluor 3% and TRb SRC2 PPI 6%.
CC(C)[N+](C)(CCC(C(N)=O)(c1ccccc1)c1ccccc1)C(C)C was read as Menin-MLL FL inh 0, RGS12 GoLoco inh 5µM*!, MLL CXXC-DNA inh -1%, Menin MLL FP TR 4%, TexasRed fluor 1% and TRb SRC2 PPI 0%.
`COc1ccc(C(=O)O)cc1OC` gave Menin-MLL FL inh 1, RGS12 GoLoco inh 32µM*, Menin MLL FP TR -18%, TexasRed fluor 1% and TRb SRC2 PPI -1%.

Screening data as filed in PubChem.
